Screening results deposited in PubChem BioAssay by National Center for Advancing Translational Sciences (NCATS).
This is a sample that favours compounds with a hit; in the whole collection about 2.9% have one here.
TSHR antagonist – blocks TSH signaling through the human TSH receptor | P16473 | TSHR-expressing cells, TSH-stimulated cAMP HTRF, 2 h; hits give low values | activity change, negative = inhibition, % at 11.5 µM | 330,000 tested, 0.2% active | AID 504810;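 active = activity change below a set negative limit, meaning inhibition stronger than a set level, cut at about -70% in these data; inconclusive = activity change between two set negative limits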
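Read-out is FRET at 665 nm (cryptate excitation 337 nm) from a cryptate-tagged anti-cAMP antibody, competed by cell cAMP against cAMP-d2. Compounds are tested on freshly harvested TSHR cells challenged with 4nM TSH (EC80) for 2 hours at 37 deg C.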
DRD3 antagonist – D3 dopamine receptor (human) antagonism. AID 652054. D3R cells, DiscoveRx beta-arrestin luminescence, antagonist mode; hits give low values. max response, negative = inhibition, %. 360,000 tested, 2.5% active. P35462; in the data active = max response below about -50%; inconclusive = no clear call, values can overlap the other calls
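Cells expressing the human receptor were seeded at 1500 cells/well, incubated overnight at 37 degrees C in 5% CO2, then exposed to library compounds with dopamine controls for 90 minutes at 37 degrees C before luminescent detection.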
B2AR arrestin – beta2AR (human) beta-arrestin recruitment activity; P07550; beta-arrestin recruitment to beta2AR, cell-based reporter; Potency, µM (titrated, usually from 46.1 µM), hits mostly activators; 330,000 tested, 0.02% active; AID 492947; active = well fitted activation curve with a large enough effect; inconclusive = small, poorly fitted or top-dose-only effect; note: nearly all actives have a fitted effect of over 65% in size
Target sequence (P07550 whole entry, looked up): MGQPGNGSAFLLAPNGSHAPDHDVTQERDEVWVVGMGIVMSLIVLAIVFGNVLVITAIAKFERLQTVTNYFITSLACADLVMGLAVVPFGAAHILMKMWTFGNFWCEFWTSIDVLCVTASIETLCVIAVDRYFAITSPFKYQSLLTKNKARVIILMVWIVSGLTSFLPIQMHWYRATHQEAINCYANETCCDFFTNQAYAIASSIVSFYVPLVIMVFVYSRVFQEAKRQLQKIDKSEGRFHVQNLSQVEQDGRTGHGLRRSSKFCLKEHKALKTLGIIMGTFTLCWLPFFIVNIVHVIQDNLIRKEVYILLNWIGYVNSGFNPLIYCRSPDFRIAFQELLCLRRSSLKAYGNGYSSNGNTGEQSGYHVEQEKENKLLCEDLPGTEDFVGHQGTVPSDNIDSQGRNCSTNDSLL
DRD3 agonist – activates the human D3 dopamine receptor. D3R DiscoveRx beta-arrestin cells, luminescence, 90 min. max activation, %. P35462. 410,000 tested, 0.58% active; in the data active = max activation above about 30%
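Agonist-mode cell screen: cells plated at 1500/well and incubated overnight at 37 °C, then exposed to library compounds for 90 min at 37 °C. Detection reagent was added for 30–60 min at room temperature, and luminescence was read.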
A number is an active result; – = inactive; ? = inconclusive; · = no result given; ! = not active in a repeat.

SMILES | TSHR antagonist | DRD3 antagonist | B2AR arrestin | DRD3 agonist
C=CCn1c(C2CC2)n[nH]c1=S | – | – | – | –
COc1ccc(Cn2nnnc2C(c2ccccc2)N2CCN(C3CCCC3)CC2)cc1 (centres undefined) | – | – | – | –
Nc1ccc(C23CC4CC(CC(CO)(C4)C2)C3)cc1 | – | – | – | –
O=C(COc1ccc(Br)cc1)Nc1ccc(C(=O)OC2CCCCC2)cc1 | · | · | · | –
COc1ccc(/C=C\c2onc(C)c2S(=O)(=O)N2CCC(C(=O)Nc3ccc(C)cc3C)CC2)cc1 | · | · | · | –
Cc1ccccc1-c1nc(S(=O)(=O)c2ccccc2)c(NCCN2CCOCC2)o1 | · | – | · | –
CC1(C)CC(O)CC(C)(C)N1CC(O)COCc1ccccc1 (centres undefined) | -134.4 | – | – | –
Cc1ccc(OCCSc2nc3ccccc3n2CCC(=O)O)cc1 | – | – | – | –
O=C(COc1ccccc1Cl)N1CCc2ccccc21 | – | – | – | –
COC(=O)C1=C(C(=O)c2ccccc2)C(c2ccc(O)c(OC)c2)n2nnnc2N1 (centres undefined) | – | – | – | –
Cc1scc(C(=O)Nn2cnnc2)c1-c1ccccc1 | – | -54.7 | – | –
Cc1cc(C)c(C(=O)N2CCCC(C(=O)c3cc(F)ccc3F)C2)o1 (centres undefined) | – | – | – | –
COc1ccc(CCNC(=O)c2c(C)oc3ncnc(N4CCOCC4)c23)c(OC)c1 | · | · | · | –
Cc1ccc(NC(=O)Cn2cc(C(=O)c3ccco3)c3ccccc32)c(C)c1 | · | · | · | –
CCCCC(=O)Nc1ccc(C(=O)NNC(=O)CCc2ccccc2)cc1 | – | – | – | –
CC(=O)Nc1cccc(O)c1 | – | – | – | 83!
COc1cc(OC)c(C2CC(=O)N3CN(c4ccccc4)CSC3=C2C#N)cc1OC (centres undefined) | – | – | – | –
CC(C)N1CC(C(=O)Nc2ccc(Cl)c(Cl)c2)CC1=O (centres undefined) | – | – | – | 72.2
Cc1ccc(Sc2ccc(CN3CCCC3)cc2[N+](=O)[O-])cc1 | – | -79 | – | –
O=C(c1cc2c(s1)CCCC2)N1CCN(Cc2ccc3c(c2)OCO3)CC1 | – | – | – | –
Cc1ccc2c(c1)c(=O)c(C(=O)c1ccccc1)cn2Cc1ccccc1F | · | · | · | –
O=c1cc(CSc2ccc(Cl)cc2)nc(-c2ccccn2)[nH]1 | – | -53 | – | –
CCOC(=O)C1=C(Cc2ccc(OC)cc2)C(=O)c2ccccc2C1=O | – | -71.3 | – | –
CCn1c(O)c(/C=N/N=C/c2ccccc2)c2ccc(C3=NNC(=O)CC3)cc21 | – | – | – | –
Cc1cc(C)cc(NC(=O)CN2CCc3ccccc3C2)c1 | – | -67 | – | –
SMILES | TSHR antagonist | DRD3 antagonist | B2AR arrestin | DRD3 agonist
COc1ccc(C(CNC(=O)COc2cc(C)ccc2Cl)N2CCCCC2)cc1 (centres undefined) | – | -58.5 | – | –
CCOc1ccc2nc(N(CCN(C)C)C(=O)c3cc4ccccc4cc3OC)sc2c1 | – | ? | – | –
COc1cccc(OC)c1OCC(O)CN1CCN(c2ccccc2)CC1 (centres undefined) | – | – | – | –
Cc1ccc(C(=O)NC(=S)N2CCN(c3ccc([N+](=O)[O-])cc3)CC2)cc1 | – | -53 | – | –
COc1ccc(C(=O)c2sc(Nc3ccccc3)c(C(=O)Nc3ccc(OC)c(OC)c3)c2N)cc1 | – | ? | – | –
CCN1CCN(C/C(C)=C/c2ccccc2)CC1 | – | ? | – | –
Cc1ccc2[nH]c(-c3ccccc3)c(CN3CCN(C)CC3)c(=O)c2c1 | – | -76 | – | –
Cc1ccc(CN2CCC(CO)(CC3CCCCO3)CC2)o1 (centres undefined) | – | -62.9 | – | –
CCOc1ccc(-n2ccnc2SCC(=O)Nc2nc3ccc(C)cc3s2)cc1 | · | · | · | –
COc1cc(NC(=O)c2cc([N+](=O)[O-])ccc2NC(=O)CNC2CCCCC2C)cc(OC)c1 (centres undefined) | – | – | – | 48.7
Cc1cc(C)c(C(=O)CN2C(=O)NC3(CCCCC3)C2=O)cc1C | – | – | – | 35.4
O=C(/C=C/c1ccccc1)NC1CC2CCCC(C1)N2Cc1ccccc1 (centres undefined) | – | · | – | ·
C/C(=C\c1ccccc1)CN1CCN(Cc2ccc(C)o2)C(CCO)C1 (centres undefined) | – | -79.7 | – | –
CC[C@@H](C)[C@H](NC(=O)OC(C)(C)C)c1nnc(S(=O)(=O)Cc2cc(C)ccc2C)o1 | ? | -79.4 | – | –
CCCCN1C(=O)CN(C2CCCCCC2)C(=O)C1c1ccc(OC(C)C)c(OC)c1 (centres undefined) | · | · | · | –
CC(N)c1csc(NC(=O)Nc2cccc(C(F)(F)F)c2)n1 (centres undefined) | · | -54.0 | · | –
COc1ccc(C2=CC(c3ccc(C)cc3)n3nnnc3N2)cc1 (centres undefined) | – | – | – | 32
Cc1nc(SCC(=O)c2ccc(Cl)cc2)c([N+](=O)[O-])[nH]1 | – | -66.3 | – | –
COc1ccc(Nc2nc(NCc3ccco3)nc(N/N=C/c3ccccc3)n2)cc1 | – | -51 | – | –
COc1ccc(Cn2c(O)c(C=Nc3ccc(O)cc3)c3ccccc3c2=O)cc1 | – | -77.6 | – | –
Cc1cc(C)nc(SCc2cc(=O)c(OC(=O)c3cccc([N+](=O)[O-])c3)co2)n1 | – | – | – | 111
Cc1c(C(=O)N2CCC(C)CC2)c(S(=O)(=O)Nc2cccc(C(F)(F)F)c2)c(C)n1C | · | · | · | –
CC1CCCN(S(=O)(=O)c2cc3c4c(c2)CC(=O)N4CCC3)C1 (centres undefined) | · | · | · | –
CSCC[C@H](N)C(=O)N1CCC(C(=O)N[C@@H](C)C(=O)NCc2ccc(F)cc2)CC1 | – | – | – | 31
CCOC(=O)c1ccccc1NC(=O)CSc1nc(=O)[nH]c2c1CCC2 | · | · | · | –
SMILES | TSHR antagonist | DRD3 antagonist | B2AR arrestin | DRD3 agonist
CC(=O)c1c(C)n([O-])c2cc(C)ccc2[n+]1=O | – | -51.0 | – | –
COc1cccc(CNC(=O)C2CCN(S(=O)(=O)c3cn(C)cn3)CC2)c1 | · | · | · | –
Cc1ccccc1Cn1c(C)c(C(=O)NCc2cccc(Cl)c2)sc1=O | · | -53.4 | · | –
CCCc1nc2oc3c(NCCCN(C)C)ncnc3c2c2c1CCCC2 | – | – | – | –
CCc1cc(C(=O)NNC(=S)Nc2cc(C)ccc2C)cs1 | – | – | – | –
CN1C(=O)/C(=C/c2cc(N=Nc3ccccc3)ccc2O)SC1=S | – | -135 | – | –
O=C(NNC(=O)c1ccc(-c2ccccc2)cc1)c1ccccc1 | – | – | – | –
CN=C(C[N+](=O)[O-])NCCSCc1ccc(CN(C)C)o1 | – | -58.6 | – | –
Cc1cccc(NC(=O)CCCCCn2c(=O)[nH]c3ccsc3c2=O)c1 | · | · | · | –
Clc1ccc(SCc2csc(N3CCOCC3)n2)cc1 | – | – | – | –
Cc1cn([C@H]2C[C@H](O)[C@@H](CNC/C=C/c3ccccc3[N+](=O)[O-])O2)c(=O)[nH]c1=O | · | – | · | 74
